High-throughput results (PubChem)
Sampled rows, rich in hits. Any-hit rate of the full collection: about 28%.
CYP2C19 act – increases human CYP2C19 enzyme activity | 96,000 tested, under 10 active | recombinant CYP2C19, luciferin-H EGE luminescence; hits give high values; 0 = fully inhibited enzyme, 1 = untreated enzyme | AID 1025 | P33261 | activation factor at 5 µM;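 active = activation factor of at least 2 at 5 µM in the primary screen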
CD11b adhes enh – increases human CD11b/CD18 adhesion to fibrinogen | P05107+P11215 | K562 CD11b/CD18 adhesion to fibrinogen, ATPlite luminescence | activation, % at 10 µM | 93,000 tested, 0.07% active | AID 1499;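 active = 10 µM primary screen giving 50% or more activity, confirmed by 40% or more on retest at that dose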
Target sequence (P05107 whole entry, looked up, other chains not shown): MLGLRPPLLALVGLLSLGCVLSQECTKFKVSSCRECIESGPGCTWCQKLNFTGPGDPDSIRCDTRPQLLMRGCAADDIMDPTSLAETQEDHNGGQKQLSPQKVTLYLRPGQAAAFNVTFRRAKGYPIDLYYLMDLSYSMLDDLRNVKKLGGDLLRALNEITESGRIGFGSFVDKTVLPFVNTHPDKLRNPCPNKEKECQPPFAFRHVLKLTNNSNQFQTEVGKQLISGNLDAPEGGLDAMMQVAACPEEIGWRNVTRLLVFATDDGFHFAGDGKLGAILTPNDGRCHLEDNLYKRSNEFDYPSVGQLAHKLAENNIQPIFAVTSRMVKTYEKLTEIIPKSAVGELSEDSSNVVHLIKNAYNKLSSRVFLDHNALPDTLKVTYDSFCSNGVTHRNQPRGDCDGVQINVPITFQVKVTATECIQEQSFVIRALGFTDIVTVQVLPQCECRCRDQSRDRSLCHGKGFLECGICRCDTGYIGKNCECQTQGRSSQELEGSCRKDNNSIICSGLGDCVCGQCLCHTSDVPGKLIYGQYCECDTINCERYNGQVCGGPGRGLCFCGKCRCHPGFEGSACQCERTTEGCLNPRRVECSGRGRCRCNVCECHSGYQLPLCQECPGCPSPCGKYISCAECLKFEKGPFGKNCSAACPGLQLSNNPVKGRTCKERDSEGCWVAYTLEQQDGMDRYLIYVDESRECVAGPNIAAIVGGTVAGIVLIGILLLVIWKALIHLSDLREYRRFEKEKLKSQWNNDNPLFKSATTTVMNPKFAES
CYP2C9 inh – inhibitors of human CYP2C9; CYP2C9 Supersomes, luciferin-H conversion, luminescence; inhibition, % at 5 µM; 96,000 tested, 20% active; AID 777;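 active = blocking of liver enzyme CYP2C9 beyond about 50% at 5 µM, limit read from the data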
CYP2C19 inh – blocks human cytochrome P450 2C19; inhibition, % at 5 µM; 96,000 tested, 21% active; P33261; CYP2C19 Supersomes, luciferin-H EGE luminescence, 30 min;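 active = CYP2C19 inhibition above a set limit at 5 µM in the primary screen, cut at about 50% in these data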
CYP2C9 act – CYP2C9 (human) activation. P11712. recombinant CYP2C9, luciferin-H conversion, luminescence; hits give high values; factor 1 = untreated enzyme, 0 = blocked. activation factor at 5 µM. 96,000 tested, 1.4% active;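 active = activation factor of 2 or more for CYP2C9 at a 5 µM dose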
Mac1 fbg inh – inhibitors of human CD11b/CD18 binding to fibrinogen. P05107+P11215. K562 CD11b/CD18 adhesion to fibrinogen, ATPlite luminescence; Mn2+ added to activate the integrin. inhibition, % at 10 µM. 93,000 tested, 0.54% active. AID 1497;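 active = primary inhibition of 50% or more at 10 µM, then 40% or more on retest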
Each line names hits and unclear results; the compound was inactive in the other large screens.

CCOc1cccc2cc(-c3cn4cc(C)ccc4n3)c(=O)oc12	none
O=C(NCC(=O)N(Cc1ccccc1)C(C(=O)NC1CCCC1)c1ccco1)c1ccco1 (stereo not drawn)	none
CCNC(=S)NNC(=O)c1cccc(Br)c1	none (no result: CD11b adhes enh, Mac1 fbg inh)
COc1ccc(OC)c(S(=O)(=O)Nc2ccc(O)c(Sc3ncn[nH]3)c2)c1	CYP2C19 inh 80
CCCSc1nnc(-c2c[nH]c3ccccc23)n1C	CYP2C19 inh 76
O=C(C1CCCN(S(=O)(=O)c2cccnc2)C1)N1CCn2c1nc1ccccc12 (stereo not drawn)	none
COc1ccc(NC(=O)COC(=O)CC2CC3CCC2C3)c([N+](=O)[O-])c1 (stereo not drawn)	none (no result: CYP2C19 act, CYP2C9 inh, CYP2C19 inh, CYP2C9 act)
Cc1ccc(S(=O)(=O)N2CCCC2C(=O)Nc2nc3c(s2)CCCC3)cc1 (stereo not drawn)	CYP2C9 inh 90
O=C(OCCN1C(=O)c2ccccc2C1=O)c1ccc(S(=O)(=O)N2CCCCCC2)cc1	CYP2C9 inh 82
COc1ccccc1N1CCN(Cc2ccsc2)CC1	none
O=C(COC(=O)c1ccc(=O)n(Cc2ccccc2)n1)Nc1ccc2c(c1)OCCO2	none
O=C(Oc1ccc(-c2cnc3ccccc3n2)cc1)c1ccc(Cl)c([N+](=O)[O-])c1	none
CCn1c(SCC(=O)Nc2ccc(S(N)(=O)=O)cc2)nnc1-c1cccc(OC)c1	none
CCCCCn1c(=O)[nH]c2cc(C(=O)NCCN(CC)CC)ccc2c1=O	none
Clc1cc(Br)ccc1OCCn1ccnc1	CYP2C9 inh 93, CYP2C19 inh 96
COC(=O)Nc1ccc(C)c2nsnc12	none
COc1cc(-c2nn3c(-c4ccccn4)nnc3s2)cc(OC)c1OC	none
C/C(=N\Nc1ccc([N+](=O)[O-])cc1)c1cccc(N)c1	CYP2C19 inh 90 (no result: CD11b adhes enh, Mac1 fbg inh)
CC(=O)c1cccc(NC(=O)NC(C)C2CCCO2)c1 (stereo not drawn)	none
COc1ccccc1NC(=O)CSc1nnnn1Cc1ccccc1	CYP2C19 inh 91.6
CN(C(=O)CSc1nc(N)nn1-c1ccccc1)c1ccccc1	CYP2C19 inh 84
O=C(N/N=C/c1cccc(OC(=O)N2CCOCC2)c1)c1cccs1	none (no result: CYP2C19 act, CYP2C9 inh, CYP2C19 inh, CYP2C9 act)
CCN(CC)c1ncn(Cc2c(Cl)cccc2Cl)c2ncnc1-2	none (no result: CD11b adhes enh, Mac1 fbg inh)
O=C(CCc1ccccc1)Nc1cc(C(F)(F)F)ccc1Cl	CYP2C19 inh 62.0, CYP2C9 act 3.9 (no result: CD11b adhes enh, Mac1 fbg inh)
CCc1ccc(N2C(=O)CC(NNc3nc4ccccc4s3)C2=O)cc1 (stereo not drawn)	none (no result: CYP2C19 act, CYP2C9 inh, CYP2C19 inh, CYP2C9 act)
N#Cc1nc(-c2ccc(Cl)cc2)oc1NCc1ccco1	CYP2C9 inh 85.4
Cc1ccc(N(C(=O)CCC(=O)Nc2cc(C)on2)C(C(=O)NC2CCCC2)c2ccncc2)cc1 (stereo not drawn)	CYP2C9 inh 69.4, CYP2C19 inh 64.0
O=C1C2ON(c3ccccc3)C(c3ccncc3)C2C(=O)N1c1ccccc1 (stereo not drawn)	CYP2C9 inh 86, CYP2C19 inh 100
Clc1cc(Br)ccc1OCCOCCOc1cccc2cccnc12	CYP2C19 inh 66 (no result: CD11b adhes enh, Mac1 fbg inh)
CCN(Cc1cc2cc(OC)ccc2[nH]c1=O)C(=O)c1ccncc1	CYP2C9 inh 68, CYP2C19 inh 74 (no result: CD11b adhes enh, Mac1 fbg inh)
O=C(CN1C(=O)c2ccccc2S1(=O)=O)NCc1ccccc1Cl	CYP2C19 inh 59
COCn1c(-c2cccc(Br)c2)nc2ccccc21	CYP2C9 inh 69, CYP2C19 inh 86
CCOC(=O)c1c(C)[nH]c(C(=O)OC/C(O)=C(\C#N)c2nc3ccccc3[nH]2)c1C	CYP2C9 inh 81, CYP2C19 inh 58
O=C(Nc1nc(-c2ccccc2)cs1)C1CCCO1 (stereo not drawn)	CYP2C9 inh 54, CYP2C19 inh 62
CCc1ccc(CNC(=O)CN2C(=O)COc3ccccc32)cc1	CYP2C19 inh 72.3
COc1ccnc(Nc2ccc(C)c(C)c2)c1C#N	none
O=C(O)CCC(=O)Nc1nc2ccccc2s1	none
COC(=O)/C=C1\S/C(=N/NC(=O)c2ccccc2)NC1=O	CYP2C9 inh 81
CCOC(=O)c1cc(C#N)c(Oc2ccc(F)cc2)nc1-c1ccccc1	none (no result: CD11b adhes enh, Mac1 fbg inh)
Clc1cccc(-c2cc3nc4c(c(N5CCOCC5)n3n2)CCCC4)c1	CYP2C9 inh 89, CYP2C19 inh 70
O=C(CCCc1nc(-c2ccccc2)no1)N1CCOCC1	none
O=C(Cn1cccc1C(=O)c1ccccc1)NCc1ccc2c(c1)OCO2	CYP2C19 inh 54.7
COc1ccc(Cn2nnnc2C(C(C)C)N(Cc2ccco2)Cc2cccs2)cc1 (stereo not drawn)	CYP2C9 inh 66, CYP2C19 inh 56
Clc1ccc(-c2noc(CSc3nnc(Cc4cccs4)n3-c3ccccc3)n2)cc1	Mac1 fbg inh 69
CCOC(=O)C1(CCSC)NC(c2ccco2)C2C(=O)N(C)C(=O)C21 (stereo not drawn)	none
O=C(COC(=O)Cc1ccsc1)NCC1CCCCC1	CYP2C19 inh 57
CCOC(=O)/C(=N\Nc1cc(C(F)(F)F)ccc1Cl)N(CC)CC	CYP2C19 inh 80.1
O=C(CSc1nnc(COc2ccccc2)n1Cc1ccco1)c1ccc(F)cc1	none
c1ccc(OCc2nnc3sc(-c4cccs4)nn23)cc1	CYP2C9 inh 58, CYP2C19 inh 53
CN(C)S(=O)(=O)N1CCN(Cc2ccccc2)CC1	CYP2C19 inh 92.9
CN(c1ccc(C(=O)Nc2ccccc2C(F)(F)F)cc1)S(C)(=O)=O	none
COc1ccc(CN2CCn3ncc(C(=O)Nc4cccc(C)c4)c3C2=O)cc1	none
O=c1ccnc(SCc2ccccc2Cl)[nH]1	CYP2C9 inh 60.5
S=c1[nH]nc(-c2ccco2)n1Cc1ccccc1	CYP2C9 inh 50.0
Cc1cccc(OCc2nnc(N)s2)c1	none
CCOc1cc(S(=O)(=O)NCc2ccccn2)c(C)cc1C	CYP2C19 inh 59
O=S(=O)(c1ccc2c(c1)OCCO2)N1CCC(n2nnc3cc(C(F)(F)F)ccc32)CC1	CYP2C19 inh 94
CCOC(=O)/C=c1\s/c(=C\c2ccc3c(c2)OCCO3)c(=O)n1CC(=O)NCC1CCCO1 (stereo not drawn)	CYP2C9 inh 58, CYP2C19 inh 73
COc1ccccc1/C=C/C(=O)NCC(=O)N/N=C/c1cc(Br)ccc1OC	CYP2C9 inh 53
CC(=O)N(C)c1ccc(NC(=O)c2cnn(C)c2)cc1	none
Cc1cccc(OCC(=O)Nc2cccc(O)c2)c1	CYP2C19 inh 79
CCOC(=O)C1=C(C)NC2=C(C1c1ccc([N+](=O)[O-])cc1)S(=O)(=O)c1ccccc12 (stereo not drawn)	CYP2C9 inh 62
CC1(C)CC(=O)c2cc(OCC(=O)NCCN3CCCc4ccccc43)ccc2O1	none
